Laboratory results taken from PubChem BioAssay (NCI).
Where “and” joins values, the source holds several entries; their conditions need not be identical. Equal entries are not always repeated. Compounds without any hit were thinned out: in the full panel of roughly 83,000, 20% have a hit.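 Negative percent growth values reflect cell death: -40 means 40% of the cells present at the start died, and -100 means all died.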 Values without a mark were called inactive. Calls of active or inactive are those of the source. The calls were made as follows: active = growth percent below 10; inactive = the rest.

Each compound was assayed on MDA-MB-468 breast (assay: NCI-60 one-dose screen, 48 h (100 = growth as untreated, 0 = no growth, -100 = all killed)). Conditions: 10 µM unless noted.

Row | SMILES | growth
1 | N=c1c2c(=O)n3c(nc2nc2sc4ccc(Cl)cc4n12)-c1ccccc1Sc1ccccc1-3 | 24.3%
2 | COc1ccc(-c2cc(-c3ccc(Cl)cc3)nc(SCCCC(=O)NO)n2)cc1OC | -55.5% (active)
3 | CCOC(=O)c1c(Nc2ccccc2)nn2c(N)c(C#N)c(-c3ccc(OC)cc3)nc12 | 73.1%
4 | O=[N+]([O-])c1ccccc1N(S(=O)(=O)c1ccccc1)S(=O)(=O)c1ccccc1 | 106% and 90%
5 | CCN(CC)C(=O)C1CCN(C(=O)c2ccccc2)CC1 | 109%
6 | CC[C@@]1(OC(=O)CN(C)C)C(=O)OCc2c1cc1n(c2=O)Cc2cc3c(N)cccc3nc2-1 | -66.4% (active)
7 | COc1cc(CNC(=O)CCCCC[P+](c2ccccc2)(c2ccccc2)c2ccccc2)c(OC)c2c1OCO2 | 6.74% (active)
8 | O=C(NCCN1CCOCC1)c1cncnc1Nc1ccc2c(ccn2Cc2ccccn2)c1 | 98%
9 | CCOc1cc2ncc(C#N)c(Nc3ccc(OCc4cccc(F)c4)c(Cl)c3)c2cc1NC(=O)CC1CCSS1 (stereo not given) | -5.09% (active)
10 | CC(C)c1[nH]nc2c(NCc3ccc(-c4ccccn4)cc3)nc(SCCN)nc12 | -60.3% (active)
11 | Brc1ccc(Oc2ccc(Nc3ncnc4onc(-c5ccccc5)c34)cc2)cc1 | 103%
12 | COC(=O)N1CCN(CCNCc2ccc(NC(=O)c3ccc(C)c(C#Cc4cnc5cccnn45)c3)cc2C(F)(F)F)CC1 | -8.93% (active)
13 | COc1cccc2cc(-c3cc4ccccc4[nH]3)/c(=N/C(=S)Nc3ccc(C)cc3)oc12 | 81.6%
14 | COc1ccc(NC2=C(Cl)C(=O)C(C)=C(C)C2=O)cc1 | -38.4% (active)
15 | Nc1c(C(=O)Nc2ccccc2)sc2nc3c(cc12)CCCC3 | 31.1%
16 | CC(C)(C)c1ccc(Cn2c(-c3nonc3N)nc3ccccc32)cc1 | 47.6%
17 | Cc1cc(C)n(-c2nc(-c3cccs3)c(C#N)c(=O)[nH]2)n1 | 112%
18 | COc1cc(-c2cc(-c3ccc(Nc4ncnc5cc(Cl)ccc45)cc3)nc(N3CCN(C)CC3)n2)cc(OC)c1OC | 105%
19 | CC(=O)c1c(Nc2ccc(F)c(F)c2F)[nH]c2c(F)cc(F)cc2c1=O | -21.9% (active)
20 | CCCc1nc(C(C)(C)O)c(C(=O)O)n1Cc1ccc(-c2ccccc2-c2nn[nH]n2)cc1 | 112%

Row | SMILES | growth
21 | COc1cc(/C=N\NC(=O)CN2CCN(c3cc4c(cc3F)c(=O)c(C(=O)N/N=C/c3cc(OC)c(OC)c(OC)c3)cn4C3CC3)CC2)cc(OC)c1OC | -31.1% (active)
22 | O=C(CCCC(=O)N/N=C/c1cc(Cl)ccc1O)N/N=C\c1cc(Cl)ccc1O | 10.3%
23 | COc1ccccc1C(C[N+](=O)[O-])c1c(-c2ccccc2)[nH]c2cc(C)ccc12 (stereo not given) | 44.4%
24 | COC1OC(COS(=O)OC)C(O)C(O)C1OS(=O)OC (stereo not given) | 96.4%
25 | COc1ccc(-c2cc(C(=O)N=Nc3c(O)[nH]c4ccc(Br)cc34)no2)cc1 | 103%
26 | COc1cc(C2CC(c3ccc(C)cc3)=NN2C=O)ccc1Oc1nc2c(c(=O)n(C)c(=O)n2C)n1C (stereo not given) | 73.8%
27 | CCNC(=O)N1CCc2cc(OC)c(OCCc3ccc(OC)c(N)c3)cc2C1c1ccc(C)cc1C (stereo not given) | -0.144% (active)
28 | O=C(NC1CCOCC1)c1ccc2c(c1)CN(c1ncc(Cc3cccc(-n4cccn4)c3)s1)CC2 | 41.4%
29 | CN(C)CC1C(=O)O[C@H]2[C@H]1CC/C(COC(=O)NCc1ccc(Cn3c(=O)sn(CCCI)c3=O)cc1)=C\CC[C@@]1(C)O[C@@H]21 (stereo not given in full) | -73.3% (active)
30 | Clc1ccc(-c2nc(C(Cl)Cl)nc3cc(-c4ccccc4)nn23)cc1 | -33.8% (active)
31 | CCCCCCCCCCCC(=O)OC(C)C(=O)Nc1ccccc1 (stereo not given) | 111%
32 | Cc1ccc(S(=O)(=O)Nc2ccc3cc([N+](=O)[O-])ccc3c2[N+](=O)[O-])cc1 | 54% and 88.5%
33 | CC(C)(C)N1CC(OC(N)=O)C1 | 84.9%
34 | O=C(Nc1ccc2ncnc(Nc3ccc(F)c(Cl)c3)c2c1)c1cccs1 | -23.8% (active)
35 | CCC(CCCN(CC)CCc1ccccc1)OC(=O)c1cc(OC)c(OC)c(OC)c1 (stereo not given) | 93.1%
36 | CCC(=O)c1ccc(O)c(OC)c1 | 103%
37 | O=S(=O)(/N=c1/n(-c2ccccc2)nc2n1CCN2C1=NCCN1)c1ccc(-c2ccccc2)cc1 | 94.3%
38 | C[C@@H](c1ccc2c(c1)[nH]c1ccc(Cl)cc12)c1nc2ccccc2[nH]1 | -3.2% (active)
39 | C/C(=N\NC(=O)c1ccccc1O)c1cccc(/C(C)=N/NC(=O)c2ccccc2O)n1 | 23.9%
40 | CC1(C)C(=O)/C(=C\c2ccco2)C[C@]2(C)[C@H]3CC=C4[C@@H]5C[C@](C)(C(=O)O)CC[C@]5(C)CC[C@@]4(C)[C@]3(C)CC[C@@H]12 | -47.2% [100 µM] (active)
